# Assay results reported in ChEMBL document CHEMBL1961873, “Compounds: GSK PKIS; Assays: Nanosyn kinase panel” (2012).
# Values joined by “and” are separate entries in the source; they are usually repeats but may differ in a detail not shown here. Equal entries are not always repeated.
# Tests used:
# [1] = target: T1, Serine/threonine-protein kinase TBK1 (Homo sapiens) (UniProt Q9UHD2); conditions: at 1 µM;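 also: values are mean inhibition of TBK1, screened as part of the GSK published kinase inhibitor set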
# T1 sequence (whole entry): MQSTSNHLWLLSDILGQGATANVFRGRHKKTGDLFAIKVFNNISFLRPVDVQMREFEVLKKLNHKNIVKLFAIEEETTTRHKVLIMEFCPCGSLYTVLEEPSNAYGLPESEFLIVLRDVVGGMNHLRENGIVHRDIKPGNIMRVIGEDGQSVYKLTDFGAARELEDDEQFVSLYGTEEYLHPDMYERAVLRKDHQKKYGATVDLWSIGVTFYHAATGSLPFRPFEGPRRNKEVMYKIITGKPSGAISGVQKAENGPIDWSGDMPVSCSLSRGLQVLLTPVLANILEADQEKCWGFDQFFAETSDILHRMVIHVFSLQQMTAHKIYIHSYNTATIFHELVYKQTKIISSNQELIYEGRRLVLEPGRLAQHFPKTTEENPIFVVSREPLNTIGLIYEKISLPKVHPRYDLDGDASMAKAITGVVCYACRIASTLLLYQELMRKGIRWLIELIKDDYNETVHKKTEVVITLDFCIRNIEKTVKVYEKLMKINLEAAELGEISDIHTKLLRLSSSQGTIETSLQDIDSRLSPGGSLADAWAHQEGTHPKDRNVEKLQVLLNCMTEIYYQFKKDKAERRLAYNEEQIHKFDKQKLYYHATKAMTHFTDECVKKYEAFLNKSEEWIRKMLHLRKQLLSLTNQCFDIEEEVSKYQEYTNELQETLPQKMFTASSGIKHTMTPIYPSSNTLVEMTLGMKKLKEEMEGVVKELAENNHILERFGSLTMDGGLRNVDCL
# [2] = target: T2, Testis-specific serine/threonine-protein kinase 1 (Homo sapiens) (UniProt Q9BXA7); conditions: at 0.1 µM
# T2 sequence (whole entry): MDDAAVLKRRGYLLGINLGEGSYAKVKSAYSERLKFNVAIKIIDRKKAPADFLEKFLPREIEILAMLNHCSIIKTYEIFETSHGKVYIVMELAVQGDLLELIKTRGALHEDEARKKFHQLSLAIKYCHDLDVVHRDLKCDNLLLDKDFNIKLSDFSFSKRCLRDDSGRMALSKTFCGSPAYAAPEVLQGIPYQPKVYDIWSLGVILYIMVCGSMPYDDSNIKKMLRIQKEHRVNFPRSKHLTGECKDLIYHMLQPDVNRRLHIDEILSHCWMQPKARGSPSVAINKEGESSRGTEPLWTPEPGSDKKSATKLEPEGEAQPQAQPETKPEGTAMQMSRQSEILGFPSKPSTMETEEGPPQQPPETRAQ
# [3] = target: T2, Testis-specific serine/threonine-protein kinase 1 (Homo sapiens); conditions: at 1 µM
# [4] = target: T3, Testis-specific serine/threonine-protein kinase 2 (Homo sapiens) (UniProt Q96PF2); conditions: at 0.1 µM
# T3 sequence (whole entry): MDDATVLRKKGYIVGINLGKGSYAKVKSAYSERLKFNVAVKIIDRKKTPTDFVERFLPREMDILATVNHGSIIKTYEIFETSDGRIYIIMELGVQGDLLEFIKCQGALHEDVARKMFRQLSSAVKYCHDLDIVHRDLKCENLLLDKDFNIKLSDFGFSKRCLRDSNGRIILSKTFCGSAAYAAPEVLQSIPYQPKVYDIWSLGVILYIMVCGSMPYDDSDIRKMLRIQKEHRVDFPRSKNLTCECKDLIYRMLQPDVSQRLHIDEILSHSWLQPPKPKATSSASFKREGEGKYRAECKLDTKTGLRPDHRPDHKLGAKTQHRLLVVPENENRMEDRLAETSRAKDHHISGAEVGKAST
# [5] = target: T3, Testis-specific serine/threonine-protein kinase 2 (Homo sapiens); conditions: at 1 µM
# [6] = target: Casein kinase I isoform alpha (Homo sapiens) (UniProt P48729); conditions: at 0.1 µM
# [7] = target: Casein kinase I isoform alpha (Homo sapiens) (UniProt P48729); conditions: at 1 µM
# [8] = target: Casein kinase I isoform gamma-1 (Homo sapiens) (UniProt Q9HCP0); conditions: at 0.1 µM
# [9] = target: Casein kinase I isoform gamma-1 (Homo sapiens) (UniProt Q9HCP0); conditions: at 1 µM
# [10] = target: Casein kinase I isoform gamma-2 (Homo sapiens) (UniProt P78368); conditions: at 0.1 µM;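 also: values are mean inhibition figures reported as part of the GSK PKIS dataset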
# Sequence of Casein kinase I isoform gamma-2 (Homo sapiens) (P78368 whole entry, looked up, canonical isoform): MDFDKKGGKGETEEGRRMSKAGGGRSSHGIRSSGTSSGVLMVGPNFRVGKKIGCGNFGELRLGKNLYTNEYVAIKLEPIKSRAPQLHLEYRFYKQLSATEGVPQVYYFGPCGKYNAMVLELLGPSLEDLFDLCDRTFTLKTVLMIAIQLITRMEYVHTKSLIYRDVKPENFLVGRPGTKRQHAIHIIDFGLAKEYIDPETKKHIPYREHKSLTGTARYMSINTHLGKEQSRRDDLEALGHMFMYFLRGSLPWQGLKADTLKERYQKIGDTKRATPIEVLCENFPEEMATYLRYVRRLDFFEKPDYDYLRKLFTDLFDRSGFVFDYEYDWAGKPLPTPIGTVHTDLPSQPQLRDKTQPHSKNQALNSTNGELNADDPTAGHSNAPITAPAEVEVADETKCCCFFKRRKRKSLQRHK
# Sequence of Casein kinase I isoform alpha (Homo sapiens) (P48729 2-337 limits assumed): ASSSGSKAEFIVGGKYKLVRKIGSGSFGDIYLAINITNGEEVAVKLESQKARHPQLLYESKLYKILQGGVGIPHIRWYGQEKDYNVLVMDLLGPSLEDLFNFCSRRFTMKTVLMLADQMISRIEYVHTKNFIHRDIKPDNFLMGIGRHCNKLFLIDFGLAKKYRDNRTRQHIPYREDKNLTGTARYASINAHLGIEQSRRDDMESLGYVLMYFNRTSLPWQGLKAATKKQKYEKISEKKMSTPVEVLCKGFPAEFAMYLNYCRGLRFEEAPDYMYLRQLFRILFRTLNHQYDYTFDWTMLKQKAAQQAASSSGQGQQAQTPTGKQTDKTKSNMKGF
# Sequence of Casein kinase I isoform gamma-1 (Homo sapiens) (Q9HCP0 whole entry, looked up, canonical isoform): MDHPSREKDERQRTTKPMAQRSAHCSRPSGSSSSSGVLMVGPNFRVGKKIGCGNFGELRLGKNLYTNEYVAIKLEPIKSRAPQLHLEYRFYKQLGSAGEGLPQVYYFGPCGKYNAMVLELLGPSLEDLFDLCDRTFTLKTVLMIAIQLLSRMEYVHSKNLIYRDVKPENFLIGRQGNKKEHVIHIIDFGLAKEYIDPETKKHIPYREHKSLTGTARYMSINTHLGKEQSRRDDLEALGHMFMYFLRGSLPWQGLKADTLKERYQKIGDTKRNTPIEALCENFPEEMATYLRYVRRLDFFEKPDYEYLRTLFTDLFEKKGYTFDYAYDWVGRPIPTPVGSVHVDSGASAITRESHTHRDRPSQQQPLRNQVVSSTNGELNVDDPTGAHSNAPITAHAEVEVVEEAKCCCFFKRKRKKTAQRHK
SMILES,inhibition [1],inhibition [2],inhibition [3],inhibition [4],inhibition [5],inhibition [6],inhibition [7],inhibition [8],inhibition [9],inhibition [10]
NS(=O)(=O)c1ccc(N/N=C2\C(=O)Nc3ccc(C(=O)NCc4ccncc4)cc32)cc1,44%,5.34%,20.7%,2.55%,2.67%,1.19%,2.77%,2.33%,4.19%,1.94%
COc1cc(N2CCN(C(C)C)CC2)ccc1Nc1nc(Nc2cccc3ncccc23)c2cc[nH]c2n1,0.59%,5.22%,31.2%,0.31%,11.3%,-0.03%,2.43%,-1.03%,-0.55%,-1.25%
N#Cc1ccc2c(-c3ccnc(NC4CC4)n3)c(-c3ccc(F)cc3)nn2c1,0.07%,1.44%,-1.14%,1.07%,-0.63%,3.72%,30.1%,1.85%,4.03%,2%
CN1CCN(Cc2ccc(-c3cc4ncnc(Nc5ccc(OCc6cccc(F)c6)c(Cl)c5)c4s3)o2)CC1,2.76% and 4.14%,2.79% and 6.19%,3.62% and 7.65%,0.34% and 4.58%,0.35% and 5.87%,3.03% and 3.11%,4.88% and 3.62%,2.79% and 5.01%,4.51% and 5.57%,2.31% and 3.69%
Cc1cc(O)cc(C)c1/C=C/c1cncc(C(N)=O)c1,1.71%,0.78%,0.81%,0.45%,-0.39%,-2.11%,2.52%,2.23%,3.19%,1.83%
COc1cc2c(cc1Nc1nc(Nc3cccc(F)c3C(N)=O)c3cc[nH]c3n1)N(C(=O)CN1CCN(C(C)C)CC1)CC2,3.05%,5.1%,31.9%,2.49%,12.4%,1.84%,11.4%,2.53%,5.76%,2.46%
NS(=O)(=O)c1cccc(N/C=C2\C(=O)Nc3ccccc32)c1,14.4%,4.45%,4.78%,1.7%,1.39%,8.16%,21.6%,4.71%,10.6%,3.71%
Nc1nccc(-c2c(-c3ccc(F)cc3)ncn2C2CCNCC2)n1,-0.8% and 3.12%,-0.43% and -0.33%,-1.08% and -1.15%,-2.53% and 0.42%,-0.67% and -0.42%,61.4% and 67%,85% and 86.4%,-1.9% and 1.36%,8.77% and 13.7%,-1.89% and 0.78%
Fc1cccc(COc2ccc(Nc3ncncc3C#Cc3ccccc3)cc2Cl)c1,6.39%,3.55%,6.94%,2.49%,4.25%,5.09%,7.86%,4.27%,4.53%,3.09%
CNC(=O)c1sc(-n2cnc3cc(OC)c(OC)cc32)cc1OCc1ccccc1C(F)(F)F,4.39%,1.24%,1.63%,1.51%,1.01%,0.44%,2.65%,3.33%,3.86%,3.4%
CC1=C(C(=O)Nc2ccc3[nH]nc(C)c3c2)C(c2ccc(C(F)(F)F)cc2)CC(=O)N1 (stereo not given),3.52%,1.88%,0.25%,1.4%,-4.29%,2.09%,3.07%,1.96%,3.62%,1.19%
O=C(O[C@H]1CN[C@H](C#Cc2cc3ncnc(Nc4ccc5c(cnn5Cc5ccccc5)c4)c3s2)C1)N1CCOCC1,1.41%,0.75%,-0.13%,-0.69%,-1.3%,-2.11%,0.76%,-0.81%,0.82%,-0.61%
N#Cc1cccc(Nc2ncc(-c3ccccc3)o2)c1,3.86%,3.9%,5.55%,2.41%,4.88%,1.55%,0.38%,1.61%,3.03%,1.82%
CCOc1ccc2c(-c3ccnc(Nc4cc(OC)cc(C(F)(F)F)c4)n3)cnn2n1,37%,0.8%,0.89%,0.22%,-0.73%,2.19%,3.91%,-0.62%,1.33%,-0.22%
CS(=O)(=O)CCNCc1ccc(-c2ccc3ncnc(Nc4ccc(OCc5ccccc5)cc4)c3c2)o1,3.03%,3.31%,4.28%,5.73%,2.17%,4.49%,1.55%,2.67%,3.35%,2.72%
